Data from PubChem BioAssay AID1159580 (chemical genetic matrix, 2015).
“And” between values parts separate entries of the source, which are not always exact repeats. Equal entries are not always repeated. Out of some 5,500 compounds screened, about 2,000 (36%) were called active. Another 18% or so got no clear call; they are omitted. Rule as the data show it: active = normalized growth mostly below about 0.91 (no sharp cut-off); inconclusive = no clear call, values can overlap the other calls; inactive = mostly above about 0.92. The list shows a part of the results.

Assay: chemical genetic growth profiling, strain panel (AID 1159580);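 also: tested at 20 µM; growth read once vehicle control cultures reached saturation at 30 °C; 1 = growth at the plate median or of vehicle wells; lower values mean less growth of the strain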
Settings: S. cerevisiae deletion strains, growth OD

Measured: normalized growth

CC1CCC2(OC1)OC1CC3C4CCC5C[C@@H](O)CCC5(C)C4=CCC3(C)C1[C@@H]2C (stereo partly drawn)
inactive: locus YAL021C, strain ccr4, stronger effect = lower value 1 | locus YAL026C, strain drs2, stronger effect = lower value 0.999 | locus YAL030W, strain snc1, stronger effect = lower value 1.02 | locus YBL061C, strain skt5, stronger effect = lower value 1.01 | locus YBR009C, strain hhf1, stronger effect = lower value 1.01 | locus YBR021W, strain FUR4, stronger effect = lower value 1.13 | locus YBR023C, strain chs3, stronger effect = lower value 1.01 | locus YBR171W, strain sec66, stronger effect = lower value 0.995 | locus YBR229C, strain ROT2, stronger effect = lower value 0.991 | locus YBR231C, strain swc5, stronger effect = lower value 0.997 | locus YBR279W, strain paf1, stronger effect = lower value 1 | locus YCL011C, strain gbp2, stronger effect = lower value 0.991 | locus YCL016C, strain dcc1, stronger effect = lower value 1 | locus YCL029C, strain bik1, stronger effect = lower value 0.972 | locus YCL069W, strain vba3, stronger effect = lower value 0.994 | locus YCR088W, strain abp1, stronger effect = lower value 1.01 | locus YDL005C, strain med2, stronger effect = lower value 1.02 | locus YDL035C, strain GPR1, stronger effect = lower value 1.01 | locus YDL040C, strain nat1, stronger effect = lower value 0.994 | locus YDL074C, strain BRE1, stronger effect = lower value 1.01 | locus YDL101C, strain DUN1, stronger effect = lower value 0.985 | locus YDL185W, strain tfp1, stronger effect = lower value 0.948 | locus YDL192W, strain arf1, stronger effect = lower value 0.985 | locus YDR001C, strain nth1, stronger effect = lower value 0.997 | locus YDR069C, strain doa4, stronger effect = lower value 1.01 | locus YDR101C, strain arx1, stronger effect = lower value 1.01 | locus YDR137W, strain rgp1, stronger effect = lower value 1.04 | locus YDR159W, strain sac3, stronger effect = lower value 1.01 | locus YDR162C, strain NBP2, stronger effect = lower value 1.01 | locus YDR195W, strain ref2 0.931 | locus YDR297W, strain sur2, stronger effect = lower value 0.998 | locus YDR318W, strain mcm21, stronger effect = lower value 0.979 | locus YDR334W, strain swr1, stronger effect = lower value 1.01 | locus YDR335W, strain msn5, stronger effect = lower value 1 | locus YDR388W, stronger effect = lower value 0.966 | locus YDR392W, strain spt3, stronger effect = lower value 0.994 | locus YDR502C, strain sam2, stronger effect = lower value 0.974 | locus YEL003W, strain gim4, stronger effect = lower value 1 | locus YEL037C, strain rad23, stronger effect = lower value 1 | locus YEL061C, strain CIN8 (second series), stronger effect = lower value 0.993 | locus YEL061C, strain CIN8, stronger effect = lower value 0.996 | locus YER015W, strain faa2, stronger effect = lower value 1 | locus YER016W, strain bim1, stronger effect = lower value 1 | locus YER110C, stronger effect = lower value 0.959 | locus YER111C, strain swi4, stronger effect = lower value 0.994 | locus YER155C, strain BEM2 (second series), stronger effect = lower value 0.994 | locus YER155C, strain BEM2, stronger effect = lower value 1.01 | locus YER167W, strain BCK2, stronger effect = lower value 1.01 | locus YFR010W, strain ubp6, stronger effect = lower value 1 | locus YGL078C, strain dbp3, stronger effect = lower value 0.948 | locus YGL086W, strain mad1, stronger effect = lower value 0.998 | locus YGL167C, strain pmr1, stronger effect = lower value 1.01 | locus YGL173C, strain kem1, stronger effect = lower value 1.01 | locus YGL227W, strain vid30, stronger effect = lower value 0.986 | locus YGL240W, strain doc1, stronger effect = lower value 1.01 | locus YGL248W, strain PDE1, stronger effect = lower value 0.999 | locus YGL253W, strain hxk2, stronger effect = lower value 0.99 | locus YGR135W, strain pre9, stronger effect = lower value 0.958 | locus YGR252W, strain gcn5, stronger effect = lower value 1.01 | locus YHR013C, strain ard1, stronger effect = lower value 0.998 | locus YHR027C, strain rpn1, stronger effect = lower value 0.989 | locus YHR030C, strain SLT2, stronger effect = lower value 0.972 and 1.02 | locus YHR079C, strain IRE1 (second series), stronger effect = lower value 0.983 | locus YHR079C, strain IRE1, stronger effect = lower value 1.01 | locus YHR094C, strain hxt1, stronger effect = lower value 0.973 | locus YHR129C, strain ARP1, stronger effect = lower value 0.998 | locus YHR142W, strain chs7, stronger effect = lower value 0.995 | locus YHR200W, strain rpn10, stronger effect = lower value 0.986 | locus YIL066C, strain RNR3, stronger effect = lower value 1 | locus YIL073C, strain SPO22, stronger effect = lower value 0.937 | locus YIL125W, strain kgd1, stronger effect = lower value 0.982 | locus YIR030C, strain dcg1, stronger effect = lower value 0.991 | locus YJL092W, strain hpr5, stronger effect = lower value 0.993 | locus YJL095W, strain BCK1 (second series), stronger effect = lower value 1.02 | locus YJL095W, strain BCK1, stronger effect = lower value 0.982 and 1.02 | locus YJL115W, strain asf1, stronger effect = lower value 0.986 | locus YJL129C, strain trk1, stronger effect = lower value 1.01 | locus YJL134W, strain LCB3, stronger effect = lower value 0.987 | locus YJL154C, strain vps35, stronger effect = lower value 1 | locus YJL164C, strain tpk1, stronger effect = lower value 1.01 | locus YJL166W, strain qcr8, stronger effect = lower value 1 | locus YJL168C, strain set2, stronger effect = lower value 0.984 | locus YJL187C, strain SWE1 (second series), stronger effect = lower value 0.986 | locus YJL187C, strain SWE1, stronger effect = lower value 1.01 | locus YJR043C, strain POL32, stronger effect = lower value 1.02 | locus YJR066W, strain TOR1, stronger effect = lower value 0.945 | locus YKL009W, strain mrt4, stronger effect = lower value 0.988 | locus YKL068W, stronger effect = lower value 0.97 | locus YKL085W, strain MDH1 (second series), stronger effect = lower value 0.978 | locus YKL085W, strain MDH1, stronger effect = lower value 0.978 | locus YKL160W, strain elf1, stronger effect = lower value 0.992 | locus YKL190W, strain CNB1, stronger effect = lower value 0.992 | locus YKR001C, strain vps1, stronger effect = lower value 0.983 | locus YKR026C, strain gcn3, stronger effect = lower value 1 | locus YKR091W, strain srl3, stronger effect = lower value 1.01 | locus YLL001W, strain dnm1, stronger effect = lower value 1.01 | locus YLL026W, stronger effect = lower value 0.992 | locus YLL041C, strain sdh2, stronger effect = lower value 0.992 | locus YLR027C, strain aat2, stronger effect = lower value 0.985 | locus YLR039C, strain RIC1, stronger effect = lower value 1.01 | locus YLR058C, strain SHM2, stronger effect = lower value 0.973 | locus YLR102C, strain apc9, stronger effect = lower value 0.974 | locus YLR113W, strain HOG1, stronger effect = lower value 0.992 | locus YLR221C, strain rsa3, stronger effect = lower value 1 | locus YLR258W, strain gsy2, stronger effect = lower value 0.994 | locus YLR262C, strain YPT6 (second series), stronger effect = lower value 1.1 | locus YLR262C, strain YPT6, stronger effect = lower value 1.04 | locus YLR268W, strain sec22, stronger effect = lower value 0.999 | locus YLR320W, strain mms22, stronger effect = lower value 1 | locus YLR330W, strain CHS5, stronger effect = lower value 0.993 | locus YLR342W, strain FKS1 (second series), stronger effect = lower value 1.05 | locus YLR342W, strain FKS1, stronger effect = lower value 1.05 | locus YLR357W, strain rsc2, stronger effect = lower value 1 | locus YLR370C, strain arc18, stronger effect = lower value 1.02 | locus YLR371W, strain rom2, stronger effect = lower value 0.978 | locus YLR384C, strain iki3, stronger effect = lower value 1.01 | locus YLR418C, strain cdc73, stronger effect = lower value 0.977 | locus YML016C, strain PPZ1, stronger effect = lower value 1.01 | locus YML032C, strain rad52, stronger effect = lower value 0.964 | locus YML120C, strain ndi1, stronger effect = lower value 0.99 | locus YML124C, strain tub3, stronger effect = lower value 0.98 | locus YMR058W, strain fet3, stronger effect = lower value 0.983 | locus YMR078C, strain ctf18, stronger effect = lower value 0.98 | locus YMR125W, strain sto1, stronger effect = lower value 0.995 | locus YMR129W, stronger effect = lower value 0.997 | locus YMR205C, strain PFK2, stronger effect = lower value 0.997 | locus YMR223W, strain ubp8, stronger effect = lower value 0.994 | locus YMR231W, strain pep5, stronger effect = lower value 0.998 | locus YMR263W, strain SAP30, stronger effect = lower value 0.982 | locus YMR307W, strain GAS1, stronger effect = lower value 1.27 | locus YNL067W, strain RPL9B, stronger effect = lower value 0.974 | locus YNL071W, strain lat1, stronger effect = lower value 1.02 | locus YNL183C, strain NPR1, stronger effect = lower value 0.963 | locus YNL209W, strain ssb2, stronger effect = lower value 1 | locus YNL233W, strain BNI4, stronger effect = lower value 0.99 | locus YNL248C, strain rpa49, stronger effect = lower value 1.01 | locus YNL250W, strain rad50, stronger effect = lower value 0.959 | locus YNL271C, strain bni1, stronger effect = lower value 0.983 | locus YNL298W, strain CLA4, stronger effect = lower value 0.98 | locus YNL307C, strain MCK1, stronger effect = lower value 0.982 | locus YNL322C, strain KRE1 (second series), stronger effect = lower value 0.986 | locus YNL322C, strain KRE1, stronger effect = lower value 1 | locus YNR049C, strain mso1, stronger effect = lower value 1.01 | locus YNR052C, strain pop2, stronger effect = lower value 0.981 | locus YOL012C, strain htz1 0.809 | locus YOL147C, strain pex11, stronger effect = lower value 0.98 | locus YOR001W, strain rrp6, stronger effect = lower value 1.01 | locus YOR061W, strain CKA2, stronger effect = lower value 1 | locus YOR069W, strain VPS5, stronger effect = lower value 0.981 | locus YOR070C, strain gyp1, stronger effect = lower value 1.01 | locus YOR080W, strain dia2, stronger effect = lower value 1.01 | locus YOR083W, strain WHI5, stronger effect = lower value 1 | locus YOR106W, strain vam3, stronger effect = lower value 1.02 | locus YOR136W, strain idh2, stronger effect = lower value 0.983 | locus YOR144C, strain elg1, stronger effect = lower value 0.979 | locus YOR184W, strain ser1, stronger effect = lower value 0.996 | locus YOR231W, strain MKK1, stronger effect = lower value 1 | locus YOR265W, strain rbl2, stronger effect = lower value 0.999 | locus YOR270C, strain vph1, stronger effect = lower value 1.04 | locus YOR290C, strain snf2, stronger effect = lower value 1 | locus YOR316C, strain cot1, stronger effect = lower value 0.959 | locus YPL051W, strain arl3, stronger effect = lower value 0.997 | locus YPL055C, strain LGE1, stronger effect = lower value 1.02 | locus YPL078C, strain atp4, stronger effect = lower value 0.991 | locus YPL106C, strain sse1, stronger effect = lower value 0.995 | locus YPL240C, strain hsp82, stronger effect = lower value 1.01 | locus YPL241C, strain CIN2, stronger effect = lower value 0.989 | locus YPL256C, strain CLN2, stronger effect = lower value 0.983 | locus YPR119W, strain clb2, stronger effect = lower value 0.985 | locus YPR141C, strain kar3, stronger effect = lower value 0.962 | locus YPR163C, strain tif3, stronger effect = lower value 0.954 | locus YPR167C, strain met16, stronger effect = lower value 0.989 | strain wtn01, stronger effect = lower value 0.986
